# In PubChem BioAssay (NCATS):
# Results filed as inconclusive are left out. Where a call stands in place of a potency, no number is given. Active and inactive are the calls of the source. Calls come from the whole dose curve; as a rule, active = well fitted inhibition curve with a large enough effect; inconclusive = small, poorly fitted or top-dose-only effect; inactive = flat fitted curve, though single readings scatter.
# System: DIV30
# Assay: qHTS profiling for inhibitors of Plasmodium falciparum proliferation (AID 504749); note: nearly all actives have a fitted effect of over 60% in size
# Conditions: P. falciparum in erythrocytes, SYBR Green DNA, 72 h; series mostly up to 28.7 µM
# Summary of the method: (§1)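 Readout was DNA-dye fluorescence from lysed cultures, ex 485/em 535 nm. Parasitized red cells had grown 72 h with compound; data scaled between 0.29 uM artemisinin and DMSO wells and corrected using vehicle-only plates.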
# Potency is the fitted concentration of half-maximal effect.
row,Structure (SMILES),Potency
1,CCCCCCCCCCCC(=O)OCC(O)C1OCC(O)C1O (stereo not given),inactive
2,C/C1=C2/[N-]C(C(CC(N)=O)[C@@]2(C)CCC(=O)NCC(C)OP(=O)([O-])O[C@H]2[C@@H](O)[C@@H](n3cnc4cc(C)c(C)cc43)O[C@@H]2CO)[C@]2(C)N=C(/C(C)=C3N=C(/C=C4N=C1C(CCC(N)=O)C\4(C)C)[C@@H](CCC(N)=O)[C@]\3(C)CC(N)=O)[C@@H](CCC(N)=O)[C@]2(C)CC(N)=O.CC(=O)O.[Co] (stereo not given in full),inactive
3,CC1(C)OC[C@@H]2O[C@@]3(C(=O)O)OC(C)(C)O[C@@H]3[C@@H]2O1,inactive
4,Cc1ccccc1N1C(=O)c2cc(N)ccc2N/C1=C\F,inactive
5,CCC(C(=O)O)C1OC(C(C)C(O)C(C)C(=O)C(CC)C2OC3(C=CC(O)C4(CCC(C)(C5CCC(O)(CC)C(C)O5)O4)O3)C(C)CC2C)C(C)CC1C (stereo not given),67.5 nM (active)
6,O=C1C(I)=CC(=C(c2cc(I)c(O)c(I)c2)c2ccccc2C(=O)O)C=C1I,inactive
7,NC(=O)NC(CCC(=O)O)C(=O)O (stereo not given),inactive
8,COC1CC2CCC(C)[C@](O)(O2)C(=O)C(=O)N2CCCCC2C(=O)OC(C(C)CC2CCC(O)C(OC)C2)CC(=O)C(C)/C=C(/C)C(O)C(OC)C(=O)C(C)CC(C)C=CC=C/C=C\1C (stereo not given in full),953 nM (active)
9,CC(=O)OCC(=O)[C@@]1(O)CCC2C3C[C@H](C)C4=CC(=O)C=CC4(C)C3C(O)CC21C (stereo not given in full),inactive
10,CN[C@H](C)CCC=C(C)C,135 nM (active)
11,CC1(C)C2CC[C@]1(C)[C@@H](O)C2,inactive
12,OCC1O[C@H](Oc2ccc(O)cc2)C(O)C(O)C1O (stereo not given in full),inactive
13,Nc1nc(F)nc2c1ncn2[C@@H]1O[C@H](CO)[C@@H](O)[C@H]1O,inactive
14,CC1OC(OC2CCC3(C)C(CCC4C3CC(O)C3(C)C(C5=CC(=O)OC5)CCC43O)C2)CC(O)C1OC1CC(O)C(OC2CC(O)C(OC3OC(CO)C(O)C(O)C3O)C(C)O2)C(C)O1 (stereo not given),inactive
15,CC1OC(OCC2OC(Oc3c(-c4ccc(OCCO)c(OCCO)c4)oc4cc(OCCO)cc(O)c4c3=O)C(O)C(O)C2O)[C@@H](O)C(O)C1O (stereo not given in full),inactive

# System: Dd2
# Assay: as above
# Conditions: P. falciparum in erythrocytes, SYBR Green DNA, 72 h; series mostly up to 28.7 µM
# Summary of the method: as §1
row,Structure (SMILES),Potency
1,CCCCCCCCCCCCCCCC(=O)OC[C@H](O)[C@H]1OC[C@@H](O)[C@@H]1O,inactive
2,CCCCC(=O)OCC(=O)[C@]1(O)Cc2c(O)c3c(c(O)c2[C@H](OC2CC(NC(=O)C(F)(F)F)C(O)C(C)O2)C1)C(=O)c1c(OC)cccc1C3=O (stereo not given in full),2240 nM (active)
3,C[C@H]1OC(OC2C(O)[C@@H](O)C(OC3C(O)[C@@H](O)C(O)O[C@@H]3CO)O[C@@H]2CO)[C@H](O)C(O)C1N[C@H]1C=C(CO)[C@@H](O)[C@H](O)C1O (stereo not given in full),inactive
4,CCN(CC)CC(=O)Nc1c(C)cc(C)cc1C,inactive
5,CC(=O)N[C@H]1[C@H](O[C@@H]2c3ccc(c(Cl)c3)Oc3cc4cc(c3O[C@@H]3O[C@H](CO)[C@@H](O)[C@H](O)C3C)Oc3ccc(cc3Cl)C[C@H]3NC(=O)[C@@H](N)c5ccc(O)c(c5)Oc5cc(O)cc(c5)[C@H](NC3=O)C(=O)N[C@H]4C(=O)N[C@H]3C(=O)N[C@@H]2C(=O)N[C@@H](C(=O)O)c2cc(O)cc(O[C@H]4O[C@H](CO)[C@@H](O)C(O)[C@@H]4O)c2-c2cc3ccc2O)O[C@H](CO)[C@@H](O)[C@@H]1O (stereo not given in full),inactive
6,NC(=O)c1ncn(C2OC(CO)C(O)C2O)c1N (stereo not given),inactive
7,C[C@H]1[C@@H](OC(=O)CCC(=O)O)OC2OC3(C)CC[C@H]4[C@H](C)CC[C@@H]1[C@@]24OO3 (stereo not given in full),4.5 nM (active)
8,CC1(Cn2ccnn2)[C@H](C(=O)O)N2C(=O)C[C@H]2S1(=O)=O (stereo not given in full),inactive
9,CN(C)CC/C=C1\c2ccccc2COc2ccc(CC(=O)O)cc21,inactive
10,CCCC(=O)O[C@]1(C(=O)COC(C)=O)CC[C@H]2C3C[C@H](F)C4=CC(=O)C=CC4(C)[C@@]3(F)[C@@H](O)CC21C (stereo not given in full),inactive
11,OCCN1CC(O)C(O)C(O)C1CO (stereo not given),inactive
12,COc1cc2c(cc1O)CCN[C@@]21CS[C@H]2c3c(OC(C)=O)c(C)c4c(c3C(COC1=O)N1C2C2c3c(cc(C)c(OC)c3O)CC([C@@H]1O)N2C)OCO4 (stereo not given in full),1 nM (active)
13,CC(CCC(=O)O)C1CCC2C3C(=O)C[C@@H]4CC(=O)CC[C@@]4(C)C3CC(=O)[C@]12C (stereo not given in full),inactive
14,C[n+]1c2cc(N)ccc2cc2ccc(N)cc21,355 nM (active)
15,O=C(OC[C@@H]1O[C@@](O)(COC(=O)c2cccnc2)[C@H](OC(=O)c2cccnc2)[C@H]1OC(=O)c1cccnc1)c1cccnc1,inactive
